We go through 5 compounds from PubChem BioAssay (EPA / NIEHS).

“And” between values parts separate entries of the source, which are not always exact repeats. Identical values can stand only once. Results filed as inconclusive are left out. The source made the active and inactive calls. Rule for the calls, unless noted: active = hit-call score of the fitted dose curve at least 0.9, where 1 is the maximum; inactive = score below 0.9.

In assay [1] the target is human Retinoic Acid Receptor gamma (RARg), RARG (gene 5916) (UniProt P13631). Nature of the assay: ATG_RARg_TRANS: Attagene TRANS-FACTORIAL HepG2 Assay for human Retinoic Acid Receptor gamma (RARg) (AID 2283009; active = hit-call score of the fitted dose curve at least 0.9, where 1 is the maximum). Summed up: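 HepG2, RARg-GAL4 TRANS system, 24 h exposure; reporter mRNA by RT-PCR + CE fluorescence; increase over DMSO.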
Assay [2] concerns the target human RAR-related Orphan Receptor gamma (RORg), RORC (gene 6097) (UniProt P51449). Nature of the assay: ATG_RORg_TRANS: Attagene TRANS-FACTORIAL HepG2 Assay for human RAR-related Orphan Receptor gamma (RORg) (AID 2283011; active = hit-call score of the fitted dose curve at least 0.9, where 1 is the maximum). Summed up:
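Readout: reporter transcript induction (RT-PCR, fluorescent primer extension, capillary electrophoresis) after 24 h compound exposure of transiently transfected HepG2 cells carrying a RORg-Gal4 chimera and GAL4-UAS reporters; DMSO served as baseline, with increasing signal fitted.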

Assay [3] deals with Retinoic acid receptor RXR-alpha (Homo sapiens) (UniProt P19793). Nature of the assay: ATG_RXRa_TRANS: Attagene TRANS-FACTORIAL HepG2 Assay for human Retinoid X Receptor alpha (RXRa) (AID 2283012; active = hit-call score of the fitted dose curve at least 0.9, where 1 is the maximum). The method, boiled down:
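Cells (HepG2) carried transiently transfected GAL4-responsive reporter units. Following a 24 h chemical incubation, reporter mRNA induction was read via RT-PCR fragment analysis; DMSO served as negative control and baseline.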

Assay [4] has as its target human Thyroid Receptor alpha (THRa1), THRA (gene 7067) (UniProt P10827). Description: ATG_THRa1_TRANS: Attagene TRANS-FACTORIAL HepG2 Assay for human Thyroid Receptor alpha (THRa1) (AID 2283014; active = hit-call score of the fitted dose curve at least 0.9, where 1 is the maximum). Summed up: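 HepG2 cells transiently transfected with multiplexed GAL4-UAS reporter units for exogenous chimeric THRa1-Gal4; reporter mRNA measured 24 h after dosing by RT-PCR, 6-FAM labelling, HpaI digestion and capillary electrophoresis. Gain-of-signal fitted versus DMSO baseline.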

Read-out in assay [5]: E-selectin (Homo sapiens) (UniProt P16581)
Description: BSK_3C_Eselectin: BioMAP Diversity Plus: 3C Assay for Eselectin Biomarker Activity (AID 2283015).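 For outcome: cell surface E-selectin protein quantified by ELISA 24 h after dosing.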 As to conditions: primary human endothelial cells (HUVEC); actives raise or lower the signal. Summed up: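 Primary human umbilical vein endothelial cells (3C system) were dosed with chemical and cell-surface E-selectin measured by ELISA 24 h later. Bidirectional curve fitting used DMSO as negative control and baseline.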

Read-out in assay [6]: Interleukin-1 alpha (IL1a), IL1A (gene 3552)
Nature of the assay: BSK_BE3C_IL1a: BioMAP Diversity Plus: BE3C Assay for Interleukin-1 alpha (IL1a) Biomarker Activity (AID 2283016). As to conditions: primary human bronchial epithelial cells; actives raise or lower the signal. Summed up: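 Cultures of primary human bronchial epithelial cells receive test chemical. After 24 h, IL-1a is quantified by ELISA, while parallel wells are fixed in TCA and SRB-stained for total protein. Changes in either direction are fitted relative to DMSO.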

Read-out in assay [7]: Monocyte Chemoattractant Protein-1 (MCP1), CCL2 (gene 6347)
Description: BSK_3C_MCP1: BioMAP Diversity Plus: 3C Assay for Monocyte Chemoattractant Protein-1 (MCP1) Biomarker Activity (AID 2283017). As to conditions: primary human endothelial cells (HUVEC); actives raise or lower the signal. Summed up:
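Primary human umbilical vein endothelial cells (3C system) were exposed to test chemical for 24 h, after which MCP-1 was quantified by ELISA. Activity was fitted bidirectionally against DMSO as negative control and baseline.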

Read-out in assay [8]: Monocyte Chemoattractant Protein-1 (MCP1), CCL2 (gene 6347)
Nature of the assay: BSK_4H_MCP1: BioMAP Diversity Plus: 4H Assay for Monocyte Chemoattractant Protein-1 (MCP1) Biomarker Activity (AID 2283018). As to conditions: primary human endothelial cells (HUVEC); actives raise or lower the signal. The method, boiled down:
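Readout: MCP-1 ELISA on compound-treated HUVEC, sampled 24 h post-dosing. Baseline and negative control DMSO; bidirectional fit. Overt toxicity checked alongside by sulforhodamine B protein staining at time of biomarker measurement.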

Read-out in assay [9]: Human Leukocyte Antigen - DR isotype (HLADR), HLA-DRA (gene 3122)
Nature of the assay: BSK_3C_HLADR: BioMAP Diversity Plus: 3C Assay for Human Leukocyte Antigen - DR isotype (HLADR) Biomarker Activity (AID 2283019). As to conditions: primary human endothelial cells (HUVEC); actives raise or lower the signal. The method, boiled down: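 Primary human umbilical vein endothelial cells (3C system) were dosed with compound and cell-surface HLA-DR was quantified by ELISA at 24 h. Activity was fitted bidirectionally against DMSO as negative control and baseline.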

Read-out in assay [10]: Interleukin-8 (IL8), CXCL8 (gene 3576)
Nature of the assay: BSK_3C_IL8: BioMAP Diversity Plus: 3C Assay for Interleukin-8 (IL8) Biomarker Activity (AID 2283020). As to conditions: primary human endothelial cells (HUVEC); actives raise or lower the signal. Summed up:
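Human vascular endothelial cells (umbilical vein) in the 3C system; IL-8 level detected by ELISA at 24 h post-dose, with DMSO as baseline.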

Read-out in assay [11]: Monokine induced gamma interferon (MIG), CXCL9 (gene 4283)
Nature of the assay: BSK_3C_MIG: BioMAP Diversity Plus: 3C Assay for Monokine induced gamma interferon (MIG) Biomarker Activity (AID 2283021).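 For AC50: MIG protein level measured by immunoassay in the treated endothelial cultures.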 As to conditions: primary human endothelial cells (HUVEC); actives raise or lower the signal. Summed up:
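After 24 h of treatment, human umbilical vein endothelial cultures (3C system) had their MIG biomarker level determined by ELISA, with DMSO serving as negative control.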

Assay [12] is described as follows: BSK_3C_SRB: Viability Assessment in the BioMAP Diversity Plus: 3C Assay (AID 2283023).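 Note: fitted both ways against DMSO so a hit may be signal rise or drop.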 As to conditions: primary human endothelial cells (HUVEC). Summed up:
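Primary human umbilical vein endothelial cells in the 3C system were read 24 h after compound dosing. Total protein was stained with 0.1% sulforhodamine B after 10% TCA fixation and read at 560 nm, with bidirectional fitting against DMSO as baseline.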

Read-out in assay [13]: Matrix Metallopeptidase 1 (MMP1), MMP1 (gene 4312)
Nature of the assay: BSK_BE3C_MMP1: BioMAP Diversity Plus: BE3C Assay for Matrix Metallopeptidase 1 (MMP1) Biomarker Activity (AID 2283024). As to conditions: primary human bronchial epithelial cells; actives raise or lower the signal. The method, boiled down:
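Dose cells, wait 24 h, run MMP1 ELISA; cells are human bronchial epithelial primaries. Both increases and decreases relative to DMSO counted.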

The nature of assay [14]: BSK_3C_Vis: BioMAP Diversity Plus: 3C Assay for Morphology Visualization (AID 2283025).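 For AC50: light microscopy image of cell morphology used as background control.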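 Note: fitted both ways so gain or loss versus DMSO counts.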 As to conditions: primary human endothelial cells (HUVEC). The method, boiled down:
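Endothelial cells from human umbilical vein were treated with test chemicals for 24 h and inspected by light microscopy for changes in cell conformation.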

Read-out in assay [15]: Pselectin, SELP (gene 6403)
Description: BSK_4H_Pselectin: BioMAP Diversity Plus: 4H Assay for Pselectin Biomarker Activity (AID 2283026). As to conditions: primary human endothelial cells (HUVEC); actives raise or lower the signal. Summed up: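 Human vascular endothelium from umbilical vein; P-selectin measured by ELISA at 24 h post-dose, with cytotoxicity checked by sulforhodamine B total-protein staining in parallel cultures (0.1% SRB after 10% TCA fixation, read at 560 nm).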

Assay [16] is described as follows: BSK_4H_SRB: Viability Assessment in the BioMAP Diversity Plus: 4H Assay (AID 2283027).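 For AC50: curves fitted both ways versus DMSO so AC50 may be loss or gain.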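 Note: cells exposed to compound for 24 h before staining.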 As to conditions: primary human endothelial cells (HUVEC). The method, boiled down: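 Absorbance at 560 nm of SRB-stained total protein served as the viability read-out in confluent primary human umbilical vein endothelium 24 h after chemical treatment. Curves were fitted bidirectionally against DMSO as negative control.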

Assay [17] is described as follows: BSK_BE3C_SRB: Viability Assessment in the BioMAP Diversity Plus: BE3C Assay (AID 2283028).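 For AC50: fitted both ways so AC50 may mark signal gain or loss versus DMSO.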 As to conditions: primary human bronchial epithelial cells. The method, boiled down:
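Human primary bronchial epithelial cells were exposed to test chemicals for 24 h. Total protein in parallel cultures was then measured by staining with 0.1% sulforhodamine B after 10% TCA fixation, with absorbance read at 560 nm. Activity was fitted bidirectionally against DMSO.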

Read-out in assay [18]: Thrombomodulin, THBD (gene 7056)
Nature of the assay: BSK_3C_Thrombomodulin: BioMAP Diversity Plus: 3C Assay for Thrombomodulin Biomarker Activity (AID 2283029). As to conditions: primary human endothelial cells (HUVEC); actives raise or lower the signal. Summed up:
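Thrombomodulin ELISA, human primary HUVEC, 24 h post-dose; data fitted in both directions relative to DMSO.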

Assay [19] concerns the target human Retinoid X Receptor beta (RXRb), RXRB (gene 6257) (UniProt P28702). Description: ATG_RXRb_TRANS: Attagene TRANS-FACTORIAL HepG2 Assay for human Retinoid X Receptor beta (RXRb) (AID 2283013; active = hit-call score of the fitted dose curve at least 0.9, where 1 is the maximum). Summed up: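 Multiplexed TRANS reporter assay in HepG2; 24 h dosing; reporter mRNA by RT-PCR/CE fluorescence; gain-of-signal relative to DMSO.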
The target in assay [20] is human Vitamin D Receptor (VDR), VDR (gene 7421) (UniProt P11473). Nature of the assay: ATG_VDR_TRANS: Attagene TRANS-FACTORIAL HepG2 Assay for human Vitamin D Receptor (VDR) (AID 2283022; active = hit-call score of the fitted dose curve at least 0.9, where 1 is the maximum). The method, boiled down: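 HepG2 cells were transiently transfected with multiple GAL4-UAS reporter units, so signal reflects exogenous chimeric receptor-Gal4 activity. After 24 h compound exposure, reporter mRNA was measured by RT-PCR, fluorescent labelling and capillary electrophoresis, fitted for gain of signal versus DMSO.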
human Vitamin D Receptor (VDR), VDR (gene 7421), sequence (P11473 whole entry, looked up, the tested form may be a part): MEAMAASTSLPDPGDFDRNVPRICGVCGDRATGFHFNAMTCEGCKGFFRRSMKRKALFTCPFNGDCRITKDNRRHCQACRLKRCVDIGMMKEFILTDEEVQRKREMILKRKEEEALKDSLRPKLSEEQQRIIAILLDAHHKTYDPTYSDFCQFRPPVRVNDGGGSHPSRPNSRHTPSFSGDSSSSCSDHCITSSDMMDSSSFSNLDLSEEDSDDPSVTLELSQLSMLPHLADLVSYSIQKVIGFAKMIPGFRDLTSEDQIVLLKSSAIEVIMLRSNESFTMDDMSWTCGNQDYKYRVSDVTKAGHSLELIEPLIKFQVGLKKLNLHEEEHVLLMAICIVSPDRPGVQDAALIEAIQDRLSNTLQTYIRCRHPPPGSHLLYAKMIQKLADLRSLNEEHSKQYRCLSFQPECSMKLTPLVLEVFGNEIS

human RAR-related Orphan Receptor gamma (RORg), RORC (gene 6097), sequence (P51449 whole entry, looked up, the tested form may be a part): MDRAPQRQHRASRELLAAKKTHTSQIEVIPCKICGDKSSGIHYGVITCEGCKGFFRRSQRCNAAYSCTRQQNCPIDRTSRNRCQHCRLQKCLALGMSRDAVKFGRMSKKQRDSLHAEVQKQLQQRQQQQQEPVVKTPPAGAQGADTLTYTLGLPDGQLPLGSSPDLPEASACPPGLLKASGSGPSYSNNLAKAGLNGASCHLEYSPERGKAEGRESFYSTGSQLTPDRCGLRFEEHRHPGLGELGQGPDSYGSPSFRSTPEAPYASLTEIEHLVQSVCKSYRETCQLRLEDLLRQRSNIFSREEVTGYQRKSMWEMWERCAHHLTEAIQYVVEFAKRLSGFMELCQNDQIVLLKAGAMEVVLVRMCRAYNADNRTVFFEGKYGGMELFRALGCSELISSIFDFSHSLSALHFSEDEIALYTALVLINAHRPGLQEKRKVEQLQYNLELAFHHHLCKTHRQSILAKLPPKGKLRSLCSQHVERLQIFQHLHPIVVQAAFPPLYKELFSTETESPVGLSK
Retinoic acid receptor RXR-alpha (Homo sapiens), sequence (P19793 whole entry, looked up, the tested form may be a part): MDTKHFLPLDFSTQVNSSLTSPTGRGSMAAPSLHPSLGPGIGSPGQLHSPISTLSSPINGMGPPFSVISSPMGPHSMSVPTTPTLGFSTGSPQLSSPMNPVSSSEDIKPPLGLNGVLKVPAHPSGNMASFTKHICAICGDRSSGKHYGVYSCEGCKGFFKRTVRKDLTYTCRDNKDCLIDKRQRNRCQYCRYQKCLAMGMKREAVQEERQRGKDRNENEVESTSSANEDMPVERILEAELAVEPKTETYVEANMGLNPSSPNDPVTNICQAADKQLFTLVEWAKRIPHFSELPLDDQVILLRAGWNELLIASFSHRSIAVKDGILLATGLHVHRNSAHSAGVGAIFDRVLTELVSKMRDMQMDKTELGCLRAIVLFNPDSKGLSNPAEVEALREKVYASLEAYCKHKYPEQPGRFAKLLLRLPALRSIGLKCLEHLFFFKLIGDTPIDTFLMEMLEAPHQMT
E-selectin (Homo sapiens), sequence (P16581 whole entry, looked up): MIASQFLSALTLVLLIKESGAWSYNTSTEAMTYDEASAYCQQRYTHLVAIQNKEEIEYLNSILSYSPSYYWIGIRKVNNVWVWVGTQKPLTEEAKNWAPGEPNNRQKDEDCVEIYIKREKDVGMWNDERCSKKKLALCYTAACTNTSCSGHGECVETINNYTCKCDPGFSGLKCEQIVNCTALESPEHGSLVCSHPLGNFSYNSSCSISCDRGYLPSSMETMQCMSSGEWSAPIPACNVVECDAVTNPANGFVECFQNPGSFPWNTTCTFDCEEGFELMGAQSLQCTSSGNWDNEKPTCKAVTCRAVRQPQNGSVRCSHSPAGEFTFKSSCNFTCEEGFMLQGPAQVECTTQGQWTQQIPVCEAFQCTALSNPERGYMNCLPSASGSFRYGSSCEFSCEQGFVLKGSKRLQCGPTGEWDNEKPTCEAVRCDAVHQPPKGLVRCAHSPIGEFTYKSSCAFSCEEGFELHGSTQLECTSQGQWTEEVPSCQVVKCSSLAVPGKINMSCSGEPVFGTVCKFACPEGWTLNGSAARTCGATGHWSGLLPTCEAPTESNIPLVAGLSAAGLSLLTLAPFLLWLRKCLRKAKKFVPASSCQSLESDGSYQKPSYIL
human Retinoid X Receptor beta (RXRb), RXRB (gene 6257), sequence (P28702 whole entry, looked up, the tested form may be a part): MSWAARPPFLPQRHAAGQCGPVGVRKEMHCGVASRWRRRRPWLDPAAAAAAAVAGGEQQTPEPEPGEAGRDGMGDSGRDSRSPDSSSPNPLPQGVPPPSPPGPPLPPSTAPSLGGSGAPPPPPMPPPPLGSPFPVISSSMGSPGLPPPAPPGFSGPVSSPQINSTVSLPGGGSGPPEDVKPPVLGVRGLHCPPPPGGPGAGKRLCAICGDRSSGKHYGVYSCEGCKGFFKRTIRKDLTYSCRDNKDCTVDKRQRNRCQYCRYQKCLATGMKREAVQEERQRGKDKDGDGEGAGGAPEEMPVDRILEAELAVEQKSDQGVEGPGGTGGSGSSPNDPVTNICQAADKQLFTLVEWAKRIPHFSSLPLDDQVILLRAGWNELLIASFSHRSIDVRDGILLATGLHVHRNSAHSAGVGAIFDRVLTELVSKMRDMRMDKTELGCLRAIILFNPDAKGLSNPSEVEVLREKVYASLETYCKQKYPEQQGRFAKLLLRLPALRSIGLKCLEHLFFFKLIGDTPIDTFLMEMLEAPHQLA
human Thyroid Receptor alpha (THRa1), THRA (gene 7067), sequence (P10827 whole entry, looked up, the tested form may be a part): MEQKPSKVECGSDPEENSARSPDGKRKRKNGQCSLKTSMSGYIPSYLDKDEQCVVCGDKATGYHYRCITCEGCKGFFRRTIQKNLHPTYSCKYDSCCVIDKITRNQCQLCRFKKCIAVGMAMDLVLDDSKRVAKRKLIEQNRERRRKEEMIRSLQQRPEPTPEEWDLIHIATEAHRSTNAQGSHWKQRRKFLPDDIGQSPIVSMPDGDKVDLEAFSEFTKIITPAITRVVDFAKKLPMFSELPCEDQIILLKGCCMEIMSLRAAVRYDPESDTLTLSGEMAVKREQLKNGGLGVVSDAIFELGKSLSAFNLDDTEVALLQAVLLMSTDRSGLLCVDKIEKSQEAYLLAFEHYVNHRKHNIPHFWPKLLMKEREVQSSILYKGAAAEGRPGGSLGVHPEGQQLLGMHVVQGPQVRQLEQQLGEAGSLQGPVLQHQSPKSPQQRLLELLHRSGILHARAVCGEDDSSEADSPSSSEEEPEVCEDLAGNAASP
human Retinoic Acid Receptor gamma (RARg), RARG (gene 5916), sequence (P13631 whole entry, looked up, the tested form may be a part): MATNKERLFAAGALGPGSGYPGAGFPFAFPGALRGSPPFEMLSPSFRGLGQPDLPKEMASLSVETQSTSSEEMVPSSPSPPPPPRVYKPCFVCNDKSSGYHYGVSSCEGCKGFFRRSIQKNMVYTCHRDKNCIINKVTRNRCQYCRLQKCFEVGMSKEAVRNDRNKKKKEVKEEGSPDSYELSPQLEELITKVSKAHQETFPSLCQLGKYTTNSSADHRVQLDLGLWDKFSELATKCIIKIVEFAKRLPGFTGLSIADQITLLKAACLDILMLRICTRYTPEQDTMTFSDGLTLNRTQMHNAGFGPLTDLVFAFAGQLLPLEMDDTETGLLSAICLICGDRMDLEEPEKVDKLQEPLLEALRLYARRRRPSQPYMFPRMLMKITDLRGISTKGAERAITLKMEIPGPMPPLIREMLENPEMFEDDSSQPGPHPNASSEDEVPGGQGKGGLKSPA

Consider `C#CCOS(=O)OC1CCCCC1Oc1ccc(C(C)(C)C)cc1` (stereo not drawn), for which the result in assay [1], in [2], in assay [3], in assay [4], in assay [13] and in assay [18] was inactive. Further, the AC50 in [5] is 1.13 µM (active); in assay [6], 30.3 µM (active); in assay [7] it was 10.9 µM (active); in assay [8], 10.1 µM (active); in [9] it was 6.28 µM (active); in [10], 7.04 µM (active). In addition, the AC50 in [11] is 20 µM (active); in [12], 12.3 µM (active); in [14], 5.07 µM (active); in assay [15], 3.97 µM (active); in assay [16], 11.3 µM (active); in [17], 22.7 µM (active).
As to `CC(C)(C)c1ccc(CSc2cnn(C(C)(C)C)c(=O)c2Cl)cc1`, the compound was called inactive in [1], in assay [2], in assay [3], in [19], in assay [6] and in [11]. In addition, the outcome in assay [20], in [13] and in assay [18] was inactive. Also, the AC50 in assay [5] was 3.97 µM (active); in assay [7], 10.4 µM (active); in assay [9], 3.97 µM (active); in assay [10], 7.27 µM (active); in [12], 10.9 µM (active); in [14], 15.2 µM (active). Also, the half-maximal activity concentration (AC50) in [15] was 11.1 µM (active); in [16] it was 16.5 µM (active); in assay [17], 7.9 µM (active).
Turning to `N#Cc1nn(-c2c(Cl)cc(C(F)(F)F)cc2Cl)c(N)c1S(=O)C(F)(F)F` (stereo not drawn), the result in [1], in [2], in [3], in [19], in assay [6] and in assay [11] was inactive. The call in assay [20], in assay [13] and in [18] was inactive. For the same compound, the AC50 in assay [4] is 48.7 µM (active); in assay [5], 20 µM (active); in assay [7], 30.5 µM (active); in [9], 14 µM (active); in [10], 27.8 µM (active); in assay [12] it was 32.8 µM (active). In addition, the AC50 is 37.5 µM (active) in [14], 20 µM (active) in assay [15], 33.5 µM (active) in assay [16] and 18 µM (active) in assay [17].
As to `COP(N)(=O)SC` (stereo not drawn), the outcome in assay [1], in assay [2], in [3], in [19], in assay [5] and in [6] was inactive. Besides, the result in assay [7], in assay [8], in assay [9], in [10], in assay [11] and in assay [12] was inactive. The outcome in assay [13], in assay [14], in assay [15], in [16], in assay [17] and in assay [18] was inactive.
As for `CCCCNC(=O)OCC#CI`, the compound was called inactive in assay [1], in assay [2], in assay [3], in [19], in assay [4] and in assay [20]. Also, the result in assay [18] was inactive. Moreover, the AC50 in assay [5] is 31.6 µM (active) and 31.8 µM (active); in assay [6] it was 33.7 µM (active) and 29.6 µM (active); in [7], 24.9 µM (active) and 19.2 µM (active); in assay [8], 26 µM (active) and 14.8 µM (active); in assay [9] it was 8.66 µM (active) and 11 µM (active); in assay [10], 26.2 µM (active) and 28.9 µM (active). Also, the AC50 was 32.3 µM (active) and 34.4 µM (active) in [11]; 18.9 µM (active) and 21.1 µM (active) in assay [12]; 32.9 µM (active) in assay [13]; 11.9 µM (active) and 14.4 µM (active) in assay [14]; 12.8 µM (active) and 16.1 µM (active) in assay [15]; 29 µM (active) and 27.9 µM (active) in [16]. Further, the AC50 in assay [17] was 21.5 µM (active) and 26.9 µM (active).
